Test results published in the supplement of paper PMC11732987, “Enantioselective OTUD7B fragment discovery through chemoproteomics screening and high-throughput optimisation” (Communications Chemistry, 2025).

Experiments:
Experiment in all cases: log2 ratio of Biotin-Ahx-Ub-VS probe labelling (fragment/DMSO); higher = less target engagement (more negative = stronger competition), active = hit call of the paper (q ≤ 0.05, log2 ratio ≤ -1)
Conditions in all cases: compound concentration: 200 uM; treatment time: 3 h
USP42 = biological target: T1, USP42 (UniProt Q9H9J4)
T1 sequence (whole entry): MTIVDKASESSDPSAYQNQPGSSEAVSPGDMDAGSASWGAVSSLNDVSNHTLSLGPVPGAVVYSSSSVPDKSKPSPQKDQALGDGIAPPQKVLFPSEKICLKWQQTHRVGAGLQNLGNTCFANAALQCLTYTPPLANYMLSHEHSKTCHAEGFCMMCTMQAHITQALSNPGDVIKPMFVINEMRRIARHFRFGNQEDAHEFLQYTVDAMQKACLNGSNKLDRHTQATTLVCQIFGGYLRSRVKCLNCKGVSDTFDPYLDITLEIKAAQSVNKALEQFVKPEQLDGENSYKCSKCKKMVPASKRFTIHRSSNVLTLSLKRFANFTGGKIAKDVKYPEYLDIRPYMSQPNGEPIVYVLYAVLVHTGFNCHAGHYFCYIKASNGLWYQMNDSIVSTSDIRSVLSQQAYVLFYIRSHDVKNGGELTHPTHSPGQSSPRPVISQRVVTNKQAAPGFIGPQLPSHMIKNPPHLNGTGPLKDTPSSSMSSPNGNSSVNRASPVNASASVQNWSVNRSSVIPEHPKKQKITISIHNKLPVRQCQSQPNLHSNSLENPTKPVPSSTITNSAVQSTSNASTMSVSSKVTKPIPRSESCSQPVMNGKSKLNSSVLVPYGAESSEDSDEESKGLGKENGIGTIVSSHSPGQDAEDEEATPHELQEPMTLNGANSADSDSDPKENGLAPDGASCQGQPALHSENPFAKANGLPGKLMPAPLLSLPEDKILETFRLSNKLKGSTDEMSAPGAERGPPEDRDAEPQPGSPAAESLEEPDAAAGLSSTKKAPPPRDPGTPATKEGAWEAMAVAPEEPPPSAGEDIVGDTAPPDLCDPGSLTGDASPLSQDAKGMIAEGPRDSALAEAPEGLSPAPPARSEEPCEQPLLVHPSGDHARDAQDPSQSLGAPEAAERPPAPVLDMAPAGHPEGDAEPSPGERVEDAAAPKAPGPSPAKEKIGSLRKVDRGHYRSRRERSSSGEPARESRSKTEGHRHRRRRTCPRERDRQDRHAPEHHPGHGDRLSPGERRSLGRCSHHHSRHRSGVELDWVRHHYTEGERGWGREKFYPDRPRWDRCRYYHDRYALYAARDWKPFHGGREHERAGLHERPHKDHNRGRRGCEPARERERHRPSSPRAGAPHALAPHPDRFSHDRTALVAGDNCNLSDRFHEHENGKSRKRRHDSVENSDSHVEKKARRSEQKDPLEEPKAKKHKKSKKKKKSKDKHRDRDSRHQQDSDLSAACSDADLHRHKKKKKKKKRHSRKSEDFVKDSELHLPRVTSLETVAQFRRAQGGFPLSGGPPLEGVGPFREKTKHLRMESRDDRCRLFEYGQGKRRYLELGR
Procedure, shortened: (§1)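 Labelled DUBs from HEK293T lysate were NeutrAvidin-enriched, digested with LysC and trypsin, and run by diaPASEF LC-MS/MS. Before that, each 495 µg sample in Tris/CHAPS/IGEPAL buffer with protease inhibitors was treated in triplicate with fragment at 200 µM or vehicle for 3 h, then with Biotin-Ahx-Ub-VS at 0.5 µM final for 1 h. Values are average log2 ratios of fragment over vehicle by unpaired t-test, based on global-median-normalised Spectronaut label-free quantities from proteins with ≥2 unique peptides.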

USP46 = USP46 (UniProt P62068)
Chain of USP46 (P62068 whole entry): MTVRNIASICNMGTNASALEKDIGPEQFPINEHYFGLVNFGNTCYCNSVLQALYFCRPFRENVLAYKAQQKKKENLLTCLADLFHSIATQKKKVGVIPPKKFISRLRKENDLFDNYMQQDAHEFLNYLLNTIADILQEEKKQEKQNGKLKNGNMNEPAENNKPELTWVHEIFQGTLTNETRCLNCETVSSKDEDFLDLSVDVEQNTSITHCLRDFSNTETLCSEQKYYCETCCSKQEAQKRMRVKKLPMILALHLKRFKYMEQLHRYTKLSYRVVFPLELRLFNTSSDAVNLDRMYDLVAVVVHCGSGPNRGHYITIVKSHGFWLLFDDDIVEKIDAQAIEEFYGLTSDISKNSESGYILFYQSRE
Procedure, shortened: as §1

USP47 = biological target: T2, USP47 (UniProt Q96K76)
T2 sequence (whole entry): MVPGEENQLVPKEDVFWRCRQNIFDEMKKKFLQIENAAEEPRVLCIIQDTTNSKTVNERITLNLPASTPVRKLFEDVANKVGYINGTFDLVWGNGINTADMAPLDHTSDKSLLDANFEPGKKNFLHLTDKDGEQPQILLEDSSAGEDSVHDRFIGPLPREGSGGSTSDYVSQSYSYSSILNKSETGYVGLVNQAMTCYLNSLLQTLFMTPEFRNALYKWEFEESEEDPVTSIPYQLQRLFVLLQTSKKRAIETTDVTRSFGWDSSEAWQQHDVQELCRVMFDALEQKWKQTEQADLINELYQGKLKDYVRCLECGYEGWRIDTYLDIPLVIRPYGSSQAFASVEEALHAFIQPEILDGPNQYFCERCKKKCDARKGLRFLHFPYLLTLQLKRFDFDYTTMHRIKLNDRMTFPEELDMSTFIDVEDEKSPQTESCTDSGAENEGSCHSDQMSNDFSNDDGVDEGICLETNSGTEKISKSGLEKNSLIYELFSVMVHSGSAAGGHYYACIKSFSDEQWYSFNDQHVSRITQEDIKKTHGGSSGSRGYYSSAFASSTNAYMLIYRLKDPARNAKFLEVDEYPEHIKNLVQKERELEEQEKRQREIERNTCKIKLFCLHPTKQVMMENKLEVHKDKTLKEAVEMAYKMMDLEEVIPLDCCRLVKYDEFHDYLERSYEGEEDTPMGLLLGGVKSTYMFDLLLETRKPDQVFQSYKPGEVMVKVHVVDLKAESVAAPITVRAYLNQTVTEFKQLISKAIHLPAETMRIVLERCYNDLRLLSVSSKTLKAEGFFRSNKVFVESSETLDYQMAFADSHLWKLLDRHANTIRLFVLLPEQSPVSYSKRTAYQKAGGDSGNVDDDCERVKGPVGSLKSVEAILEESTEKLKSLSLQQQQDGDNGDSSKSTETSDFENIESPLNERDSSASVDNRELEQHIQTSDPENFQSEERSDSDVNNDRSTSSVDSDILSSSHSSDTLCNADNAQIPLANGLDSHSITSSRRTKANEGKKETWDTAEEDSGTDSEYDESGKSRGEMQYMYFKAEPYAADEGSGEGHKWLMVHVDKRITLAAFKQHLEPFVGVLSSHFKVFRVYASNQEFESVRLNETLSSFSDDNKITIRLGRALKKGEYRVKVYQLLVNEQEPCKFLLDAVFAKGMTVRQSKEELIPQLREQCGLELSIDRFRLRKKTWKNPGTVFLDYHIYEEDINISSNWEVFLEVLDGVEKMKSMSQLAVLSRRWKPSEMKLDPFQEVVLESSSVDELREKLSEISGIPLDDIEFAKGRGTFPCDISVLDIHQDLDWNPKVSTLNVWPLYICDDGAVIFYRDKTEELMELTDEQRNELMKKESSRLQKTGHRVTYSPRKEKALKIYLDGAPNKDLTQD
Procedure, shortened: as §1

USP48 = biological target: T3, USP48 (UniProt Q86UV5)
T3 sequence (whole entry): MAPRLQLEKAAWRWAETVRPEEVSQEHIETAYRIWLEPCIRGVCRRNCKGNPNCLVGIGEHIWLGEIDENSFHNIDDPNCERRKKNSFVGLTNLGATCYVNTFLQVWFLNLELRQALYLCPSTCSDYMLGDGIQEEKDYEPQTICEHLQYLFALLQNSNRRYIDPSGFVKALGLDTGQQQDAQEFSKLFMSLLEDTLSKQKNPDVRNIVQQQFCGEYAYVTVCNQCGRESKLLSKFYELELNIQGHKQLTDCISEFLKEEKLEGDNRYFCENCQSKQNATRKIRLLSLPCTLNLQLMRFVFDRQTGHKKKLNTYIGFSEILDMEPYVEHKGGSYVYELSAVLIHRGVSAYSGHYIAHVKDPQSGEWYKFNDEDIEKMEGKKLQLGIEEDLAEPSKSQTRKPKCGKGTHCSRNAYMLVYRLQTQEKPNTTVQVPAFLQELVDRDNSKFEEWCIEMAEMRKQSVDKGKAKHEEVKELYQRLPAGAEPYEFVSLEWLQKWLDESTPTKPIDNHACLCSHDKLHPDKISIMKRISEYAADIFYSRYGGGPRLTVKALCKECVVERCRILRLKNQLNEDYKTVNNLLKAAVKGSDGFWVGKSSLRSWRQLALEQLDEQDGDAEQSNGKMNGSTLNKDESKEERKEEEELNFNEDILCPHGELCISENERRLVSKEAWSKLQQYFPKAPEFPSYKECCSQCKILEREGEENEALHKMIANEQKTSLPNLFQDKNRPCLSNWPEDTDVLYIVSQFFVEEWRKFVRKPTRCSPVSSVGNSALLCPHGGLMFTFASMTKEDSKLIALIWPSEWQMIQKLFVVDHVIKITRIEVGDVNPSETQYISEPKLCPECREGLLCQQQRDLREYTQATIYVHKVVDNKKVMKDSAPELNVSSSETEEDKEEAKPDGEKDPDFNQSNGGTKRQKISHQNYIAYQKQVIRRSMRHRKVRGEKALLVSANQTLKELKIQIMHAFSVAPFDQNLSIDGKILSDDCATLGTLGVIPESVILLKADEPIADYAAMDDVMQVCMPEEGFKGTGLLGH
Procedure, shortened: as §1

USP5 = biological target: T4, USP5 (UniProt P45974)
T4 sequence (whole entry): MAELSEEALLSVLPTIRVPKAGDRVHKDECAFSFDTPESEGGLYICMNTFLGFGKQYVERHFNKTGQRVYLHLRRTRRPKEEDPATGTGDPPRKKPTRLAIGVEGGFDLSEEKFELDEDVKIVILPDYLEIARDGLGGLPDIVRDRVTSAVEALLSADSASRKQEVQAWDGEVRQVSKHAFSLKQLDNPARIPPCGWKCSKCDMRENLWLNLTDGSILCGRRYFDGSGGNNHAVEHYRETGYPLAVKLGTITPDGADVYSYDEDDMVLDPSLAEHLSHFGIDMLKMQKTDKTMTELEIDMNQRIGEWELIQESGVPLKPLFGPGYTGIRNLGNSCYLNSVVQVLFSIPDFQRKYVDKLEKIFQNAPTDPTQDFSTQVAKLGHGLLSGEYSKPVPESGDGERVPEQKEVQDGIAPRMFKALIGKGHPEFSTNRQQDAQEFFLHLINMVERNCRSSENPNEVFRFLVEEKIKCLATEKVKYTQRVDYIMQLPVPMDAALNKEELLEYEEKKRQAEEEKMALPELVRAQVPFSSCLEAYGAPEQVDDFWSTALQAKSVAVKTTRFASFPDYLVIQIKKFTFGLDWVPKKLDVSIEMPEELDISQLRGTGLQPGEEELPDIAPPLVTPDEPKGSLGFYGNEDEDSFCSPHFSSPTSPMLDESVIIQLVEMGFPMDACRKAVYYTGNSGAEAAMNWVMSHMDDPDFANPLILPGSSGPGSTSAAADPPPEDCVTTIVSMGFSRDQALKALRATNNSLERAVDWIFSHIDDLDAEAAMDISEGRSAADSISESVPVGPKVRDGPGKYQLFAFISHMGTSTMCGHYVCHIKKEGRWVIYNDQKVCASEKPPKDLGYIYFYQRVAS
Procedure, shortened: as §1

USP54 = USP54 (UniProt Q70EL1)
Chain of USP54 (Q70EL1 whole entry): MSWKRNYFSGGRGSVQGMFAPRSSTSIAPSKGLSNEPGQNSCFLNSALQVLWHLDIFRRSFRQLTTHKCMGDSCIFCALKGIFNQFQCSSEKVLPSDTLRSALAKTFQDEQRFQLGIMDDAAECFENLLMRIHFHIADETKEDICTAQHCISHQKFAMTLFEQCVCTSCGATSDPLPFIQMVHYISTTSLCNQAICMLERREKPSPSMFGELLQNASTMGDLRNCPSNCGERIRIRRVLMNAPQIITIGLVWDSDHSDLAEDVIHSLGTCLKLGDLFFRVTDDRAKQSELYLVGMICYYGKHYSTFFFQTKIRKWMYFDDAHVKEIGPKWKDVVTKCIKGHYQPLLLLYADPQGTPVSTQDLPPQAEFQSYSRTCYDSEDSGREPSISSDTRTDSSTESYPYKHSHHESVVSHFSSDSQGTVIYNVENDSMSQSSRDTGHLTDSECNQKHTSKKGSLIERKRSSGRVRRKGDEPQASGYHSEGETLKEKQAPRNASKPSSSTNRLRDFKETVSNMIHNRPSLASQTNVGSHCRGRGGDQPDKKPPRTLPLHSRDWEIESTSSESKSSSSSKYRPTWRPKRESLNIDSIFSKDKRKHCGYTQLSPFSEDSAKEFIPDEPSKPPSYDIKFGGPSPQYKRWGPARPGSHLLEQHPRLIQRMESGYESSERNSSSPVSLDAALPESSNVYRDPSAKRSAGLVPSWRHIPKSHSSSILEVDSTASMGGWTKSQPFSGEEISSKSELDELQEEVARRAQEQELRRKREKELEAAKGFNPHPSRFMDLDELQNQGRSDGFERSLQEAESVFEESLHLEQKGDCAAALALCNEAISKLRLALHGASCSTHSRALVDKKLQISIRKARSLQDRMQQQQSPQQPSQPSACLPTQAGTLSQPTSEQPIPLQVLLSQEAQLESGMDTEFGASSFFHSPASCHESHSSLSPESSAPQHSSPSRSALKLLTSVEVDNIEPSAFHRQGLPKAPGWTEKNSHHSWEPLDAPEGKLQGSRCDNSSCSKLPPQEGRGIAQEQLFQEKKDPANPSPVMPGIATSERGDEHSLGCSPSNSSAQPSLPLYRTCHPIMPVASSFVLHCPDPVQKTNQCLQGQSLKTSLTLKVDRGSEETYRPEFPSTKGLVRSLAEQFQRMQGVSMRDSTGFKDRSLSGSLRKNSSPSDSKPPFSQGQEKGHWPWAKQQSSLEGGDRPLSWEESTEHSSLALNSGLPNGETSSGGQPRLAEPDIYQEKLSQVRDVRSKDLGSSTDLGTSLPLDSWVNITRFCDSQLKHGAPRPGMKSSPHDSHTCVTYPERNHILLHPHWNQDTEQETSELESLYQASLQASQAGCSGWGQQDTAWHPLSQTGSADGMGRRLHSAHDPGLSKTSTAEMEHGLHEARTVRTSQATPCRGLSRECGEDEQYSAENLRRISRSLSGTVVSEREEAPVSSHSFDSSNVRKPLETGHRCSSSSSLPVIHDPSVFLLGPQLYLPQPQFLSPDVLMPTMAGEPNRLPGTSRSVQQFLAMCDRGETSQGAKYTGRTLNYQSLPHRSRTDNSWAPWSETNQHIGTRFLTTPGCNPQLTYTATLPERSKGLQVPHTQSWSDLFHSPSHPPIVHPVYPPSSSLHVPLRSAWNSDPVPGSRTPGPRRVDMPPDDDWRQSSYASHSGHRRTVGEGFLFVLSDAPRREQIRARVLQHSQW
Procedure, shortened: as §1

USP7 = USP7 (UniProt Q93009)
Chain of USP7 (Q93009 whole entry, looked up): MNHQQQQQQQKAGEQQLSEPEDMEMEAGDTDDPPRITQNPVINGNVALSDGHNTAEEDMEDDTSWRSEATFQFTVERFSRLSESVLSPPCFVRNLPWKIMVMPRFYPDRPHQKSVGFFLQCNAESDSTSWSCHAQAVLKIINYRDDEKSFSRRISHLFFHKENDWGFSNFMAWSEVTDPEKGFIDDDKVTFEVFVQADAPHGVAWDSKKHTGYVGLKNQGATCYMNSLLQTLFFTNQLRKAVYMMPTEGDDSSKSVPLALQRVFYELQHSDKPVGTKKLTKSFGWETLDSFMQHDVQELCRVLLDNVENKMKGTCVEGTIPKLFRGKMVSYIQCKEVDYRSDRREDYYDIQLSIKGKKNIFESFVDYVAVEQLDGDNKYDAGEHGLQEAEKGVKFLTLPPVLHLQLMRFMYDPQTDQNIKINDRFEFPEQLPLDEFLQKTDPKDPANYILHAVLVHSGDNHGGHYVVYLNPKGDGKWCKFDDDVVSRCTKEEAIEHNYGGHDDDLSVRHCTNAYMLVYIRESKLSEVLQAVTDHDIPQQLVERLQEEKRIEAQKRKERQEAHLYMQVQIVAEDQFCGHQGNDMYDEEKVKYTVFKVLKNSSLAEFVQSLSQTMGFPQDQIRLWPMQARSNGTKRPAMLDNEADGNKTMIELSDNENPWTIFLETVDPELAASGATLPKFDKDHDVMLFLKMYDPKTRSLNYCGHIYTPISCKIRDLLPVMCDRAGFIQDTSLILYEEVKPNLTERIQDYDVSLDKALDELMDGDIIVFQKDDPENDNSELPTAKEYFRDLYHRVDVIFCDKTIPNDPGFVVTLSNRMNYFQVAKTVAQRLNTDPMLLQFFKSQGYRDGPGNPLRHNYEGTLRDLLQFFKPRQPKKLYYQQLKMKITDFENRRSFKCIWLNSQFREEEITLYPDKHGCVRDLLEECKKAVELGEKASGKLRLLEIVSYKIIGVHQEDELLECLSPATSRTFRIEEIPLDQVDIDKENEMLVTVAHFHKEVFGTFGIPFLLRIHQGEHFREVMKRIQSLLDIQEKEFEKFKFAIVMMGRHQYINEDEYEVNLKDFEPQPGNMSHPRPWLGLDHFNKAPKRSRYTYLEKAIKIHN
Procedure, shortened: as §1

USP8 = biological target: T5, USP8 (UniProt P40818)
T5 sequence (whole entry): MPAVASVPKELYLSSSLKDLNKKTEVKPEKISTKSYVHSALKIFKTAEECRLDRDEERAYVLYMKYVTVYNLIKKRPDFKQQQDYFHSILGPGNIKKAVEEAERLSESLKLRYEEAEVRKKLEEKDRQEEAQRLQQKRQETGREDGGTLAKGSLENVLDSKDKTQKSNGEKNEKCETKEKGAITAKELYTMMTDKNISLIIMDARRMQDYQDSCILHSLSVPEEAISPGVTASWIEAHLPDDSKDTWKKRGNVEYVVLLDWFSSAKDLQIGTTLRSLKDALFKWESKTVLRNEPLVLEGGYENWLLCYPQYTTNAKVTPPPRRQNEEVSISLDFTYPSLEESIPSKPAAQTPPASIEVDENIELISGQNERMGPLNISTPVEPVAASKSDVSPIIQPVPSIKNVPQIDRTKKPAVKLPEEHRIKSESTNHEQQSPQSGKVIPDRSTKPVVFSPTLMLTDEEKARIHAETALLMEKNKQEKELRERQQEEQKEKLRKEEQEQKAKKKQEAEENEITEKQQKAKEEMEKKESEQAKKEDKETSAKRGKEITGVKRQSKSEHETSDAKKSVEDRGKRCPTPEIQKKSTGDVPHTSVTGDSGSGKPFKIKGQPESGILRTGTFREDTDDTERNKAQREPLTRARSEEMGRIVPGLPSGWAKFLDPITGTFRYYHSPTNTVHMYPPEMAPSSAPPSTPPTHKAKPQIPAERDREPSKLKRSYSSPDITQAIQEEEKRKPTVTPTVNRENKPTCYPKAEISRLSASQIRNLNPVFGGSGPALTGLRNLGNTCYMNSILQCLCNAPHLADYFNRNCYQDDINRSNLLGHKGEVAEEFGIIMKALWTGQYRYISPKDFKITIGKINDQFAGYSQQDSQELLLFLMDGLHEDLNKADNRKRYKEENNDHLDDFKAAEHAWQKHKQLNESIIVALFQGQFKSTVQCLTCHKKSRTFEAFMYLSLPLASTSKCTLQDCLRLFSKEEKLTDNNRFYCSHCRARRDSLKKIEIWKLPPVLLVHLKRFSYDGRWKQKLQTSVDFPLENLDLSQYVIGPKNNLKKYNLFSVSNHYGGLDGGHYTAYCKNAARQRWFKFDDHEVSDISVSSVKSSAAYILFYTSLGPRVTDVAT
Procedure, shortened: as §1

Measured: log2 ratio of Biotin-Ahx-Ub-VS probe labelling

Cc1ccc(CNC(=O)CCl)nc1C.Cl
inactive: USP42 0.369 | USP46 0.12 | USP47 0.076 | USP48 -0.13 | USP5 -0.461 | USP54 -0.18 | USP7 -0.299 | USP8 -0.217
